Assay [1] in a line: BSK_3C_VCAM1: BioMAP Diversity Plus: 3C Assay for Vascular cell adhesion molecule 1 (VCAM1) Biomarker Activity (AID 2282999). Particulars: BioMAP 3C HUVEC, VCAM1 ELISA, cytokine-stimulated; actives raise or lower the signal. In a few lines:
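HUVEC primary cells, 24 h compound exposure; VCAM-1 by ELISA; gain/loss of signal fitted bidirectionally vs DMSO baseline.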

Assay [2] can be described thus: BSK_4H_Eotaxin3: BioMAP Diversity Plus: 4H Assay for Eotaxin 3 Biomarker Activity (AID 2283000).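 As to outcome: CCL26 protein level quantified by ELISA in parallel with SRB cytotoxicity check.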 The conditions noted are these: primary human endothelial cells (HUVEC); actives raise or lower the signal. The method, boiled down:
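Human umbilical vein endothelial cells (BSK_4H system) dosed with test chemical; Eotaxin-3 (CCL26) measured by ELISA 24 h after dosing. Bidirectional curve fitting relative to DMSO negative control as baseline.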

Read-out in assay [3]: Intercellular Adhesion Molecule 1 (ICAM1), ICAM1 (gene 3383)
Kind of assay: BSK_3C_ICAM1: BioMAP Diversity Plus: 3C Assay for Intercellular Adhesion Molecule 1 (ICAM1) Biomarker Activity (AID 2283003). The conditions noted are these: primary human endothelial cells (HUVEC); actives raise or lower the signal. The method, boiled down:
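ELISA read-out of ICAM-1; HUVEC (primary human), 3C system, 24 h post-dosing; bidirectional fit vs DMSO baseline.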

The nature of assay [4]: BSK_3C_Proliferation: Cell Proliferation Assessment in the BioMAP Diversity Plus: 3C Assay (AID 2283006).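 As to AC50: potency may reflect either rise or fall in cell number versus DMSO.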 The conditions noted are these: primary human endothelial cells (HUVEC). In a few lines: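 HUVEC, sub-confluent; 48 h chemical exposure; 10% TCA fix, 0.1% SRB stain, A560 total protein. Gain or loss of signal fitted both directions vs DMSO control.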
Read-out in assay [5]: E-selectin (Homo sapiens) (UniProt P16581)
Kind of assay: BSK_3C_Eselectin: BioMAP Diversity Plus: 3C Assay for Eselectin Biomarker Activity (AID 2283015).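 As to outcome: cell surface E-selectin protein quantified by ELISA 24 h after dosing.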 The conditions noted are these: primary human endothelial cells (HUVEC); actives raise or lower the signal. The method, boiled down: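 E-selectin ELISA readout, fitted bidirectionally relative to DMSO, taken 24 h post-dosing in HUVEC cultures of the 3C system. Overt cytotoxicity tracked with sulforhodamine B staining of parallel wells.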

Read-out in assay [6]: Human Leukocyte Antigen - DR isotype (HLADR), HLA-DRA (gene 3122)
Kind of assay: BSK_3C_HLADR: BioMAP Diversity Plus: 3C Assay for Human Leukocyte Antigen - DR isotype (HLADR) Biomarker Activity (AID 2283019).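 As to outcome: ELISA of cell-surface HLA-DR on HUVEC 24 h after dosing.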 The conditions noted are these: primary human endothelial cells (HUVEC); actives raise or lower the signal. In a few lines: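 Bidirectional fitting against DMSO was applied to the HLA-DR ELISA signal from human umbilical vein endothelial cells, 24 h post-dose. Cytotoxicity came from parallel SRB total-protein staining; 3C proliferation was counted by SRB at 48 h.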

Read-out in assay [7]: Matrix Metallopeptidase 1 (MMP1), MMP1 (gene 4312)
Briefly: BSK_BE3C_MMP1: BioMAP Diversity Plus: BE3C Assay for Matrix Metallopeptidase 1 (MMP1) Biomarker Activity (AID 2283024). The conditions noted are these: primary human bronchial epithelial cells; actives raise or lower the signal. In a few lines:
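ELISA read-out of MMP1 in human lung bronchial epithelial primary cultures, 24 h post-dose; bidirectional curve fit vs DMSO baseline, gain or loss of signal scored.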

Assay [8] can be described thus: BSK_BE3C_SRB: Viability Assessment in the BioMAP Diversity Plus: BE3C Assay (AID 2283028). The conditions noted are these: primary human bronchial epithelial cells. The method, boiled down:
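Cytotoxicity read-out: SRB (0.1%) staining of TCA-fixed (10%) human lung bronchial epithelial cells, absorbance 560 nm, 24 h post-dosing. Curves fitted both directions relative to DMSO.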

Read-out in assay [9]: Thrombomodulin, THBD (gene 7056)
Kind of assay: BSK_3C_Thrombomodulin: BioMAP Diversity Plus: 3C Assay for Thrombomodulin Biomarker Activity (AID 2283029). The conditions noted are these: primary human endothelial cells (HUVEC); actives raise or lower the signal. The method, boiled down:
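HUVEC, 3C conditions; compound 24 h; thrombomodulin by ELISA; bidirectional curve fit vs DMSO baseline; parallel SRB total-protein staining for cytotoxicity.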

Read-out in assay [10]: Interferon-gamma inducible Protein 10 (IP10), CXCL10 (gene 3627)
Briefly: BSK_BE3C_IP10: BioMAP Diversity Plus: BE3C Assay for Interferon-gamma inducible Protein 10 (IP10) Biomarker Activity (AID 2283034). The conditions noted are these: primary human bronchial epithelial cells; actives raise or lower the signal. The method, boiled down:
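ELISA readout of IP-10 in BE3C system: primary human bronchial epithelial cells, 24 h post-dosing; bidirectional curve fit vs DMSO baseline.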

Read-out in assay [11]: Monokine induced gamma interferon (MIG), CXCL9 (gene 4283)
Kind of assay: BSK_BE3C_MIG: BioMAP Diversity Plus: BE3C Assay for Monokine induced gamma interferon (MIG) Biomarker Activity (AID 2283035).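 Also: MIG protein measured by ELISA in BE3C cultures after 24 h of dosing.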 The conditions noted are these: primary human bronchial epithelial cells; actives raise or lower the signal. In a few lines:
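Dose cells (human primary bronchial epithelial), incubate 24 h, quantify MIG by ELISA, then fit concentration–response in both directions relative to DMSO control.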

Read-out in assay [12]: Urokinase-type plasminogen activator receptor (uPAR), PLAUR (gene 5329)
Briefly: BSK_BE3C_uPAR: BioMAP Diversity Plus: BE3C Assay for Urokinase-type plasminogen activator receptor (uPAR) Biomarker Activity (AID 2283039).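 Also: uPAR protein level measured by ELISA on the cells; cells exposed to compound for one day before measurement.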 Particulars: primary human bronchial epithelial cells; actives raise or lower the signal. In a few lines:
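ELISA readout of uPAR on human lung primary bronchial epithelial cells, 24 h post-dosing. Bidirectional curve fit relative to DMSO vehicle baseline; gain or loss of signal both scored.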

Read-out in assay [13]: Interleukin-6 (IL6), IL6 (gene 3569)
Kind of assay: BSK_CASM3C_IL6: BioMAP Diversity Plus: CASM3C Assay for Interleukin-6 (IL6) Biomarker Activity for (AID 2283040). Particulars: primary human coronary artery smooth muscle cells; actives raise or lower the signal.

Read-out in assay [14]: Interleukin-8 (IL8), CXCL8 (gene 3576)
Briefly: BSK_CASM3C_IL8: BioMAP Diversity Plus: CASM3C Assay for Interleukin-8 (IL8) Biomarker Activity (AID 2283042).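 Also: IL-8 protein level quantified by ELISA.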 Particulars: primary human coronary artery smooth muscle cells; actives raise or lower the signal.

Read-out in assay [15]: Human Leukocyte Antigen - DR isotype (HLADR), HLA-DRA (gene 3122)
Briefly: BSK_CASM3C_HLADR: BioMAP Diversity Plus: CASM3C Assay for Human Leukocyte Antigen - DR isotype (HLADR) Biomarker Activity (AID 2283043).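 Also: cell-surface HLA-DR protein level quantified by ELISA.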 Particulars: primary human coronary artery smooth muscle cells; actives raise or lower the signal.

A short description of assay [16]: BSK_CASM3C_SRB: Viability Assessment in the BioMAP Diversity Plus: CASM3C Assay (AID 2283050).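 Also: total protein by SRB staining as cytotoxicity measure in parallel cultures.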 The conditions noted are these: primary human coronary artery smooth muscle cells.
Read-out in assay [17]: Interleukin-8 (IL8), CXCL8 (gene 3576)
Kind of assay: BSK_LPS_IL8: BioMAP Diversity Plus: LPS Assay for Interleukin-8 (IL8) Biomarker Activity (AID 2283078). The conditions noted are these: primary human HUVEC with PBMC; actives raise or lower the signal. In a few lines:
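ELISA read-out of IL-8 after 24 h chemical treatment of LPS-activated endothelial/PBMC human primary co-cultures. Changes either up or down relative to DMSO; overt cytotoxicity checked by sulforhodamine B staining in parallel wells.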

Read-out in assay [18]: Monocyte Chemoattractant Protein-1 (MCP1), CCL2 (gene 6347)
Kind of assay: BSK_LPS_MCP1: BioMAP Diversity Plus: LPS Assay for Monocyte Chemoattractant Protein-1 (MCP1) Biomarker Activity (AID 2283081).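 As to AC50: co-culture stimulated with LPS; secreted MCP-1 protein quantified by ELISA in culture supernatant.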 Particulars: primary human HUVEC with PBMC; actives raise or lower the signal. The method, boiled down:
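Secreted MCP-1 read by ELISA at 24 h post-dosing in an LPS-activated co-culture of endothelial cells with peripheral blood mononuclear cells. Fits run in both directions, DMSO as baseline; parallel SRB staining tracks overt cytotoxicity.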

Read-out in assay [19]: Monocyte Chemoattractant Protein-1 (MCP1), CCL2 (gene 6347)
Briefly: BSK_SAg_MCP1: BioMAP Diversity Plus: SAg Assay for Monocyte Chemoattractant Protein-1 (MCP1) Biomarker Activity (AID 2283090). The conditions noted are these: primary human HUVEC with PBMC; actives raise or lower the signal. In a few lines:
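Values derive from bidirectional fitting of ELISA-measured MCP1 against DMSO controls. Readings were taken 24 h after dosing human vascular endothelial cells co-cultured with peripheral blood mononuclear cells under superantigen stimulation.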

Read-out in assay [20]: Monokine induced gamma interferon (MIG), CXCL9 (gene 4283)
Briefly: BSK_SAg_MIG: BioMAP Diversity Plus: SAg Assay for Monokine induced gamma interferon (MIG) Biomarker Activity (AID 2283092). The conditions noted are these: primary human HUVEC with PBMC; actives raise or lower the signal. The method, boiled down:
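Values reflect bidirectional fitting of ELISA-measured MIG against DMSO vehicle, taken 24 h after dosing of a co-culture of human umbilical vein endothelial cells and peripheral blood mononuclear cells.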

Values joined by “and” are separate entries in the source; they are usually repeats but may differ in a detail not shown here. Identical values can stand only once. A structure can be active in one record and inactive in another. Active and inactive are the calls of the source. The calls were made as follows: active = hit-call score of the fitted dose curve at least 0.9, where 1 is the maximum; inactive = score below 0.9.

Chain of E-selectin (Homo sapiens) (P16581 whole entry, looked up): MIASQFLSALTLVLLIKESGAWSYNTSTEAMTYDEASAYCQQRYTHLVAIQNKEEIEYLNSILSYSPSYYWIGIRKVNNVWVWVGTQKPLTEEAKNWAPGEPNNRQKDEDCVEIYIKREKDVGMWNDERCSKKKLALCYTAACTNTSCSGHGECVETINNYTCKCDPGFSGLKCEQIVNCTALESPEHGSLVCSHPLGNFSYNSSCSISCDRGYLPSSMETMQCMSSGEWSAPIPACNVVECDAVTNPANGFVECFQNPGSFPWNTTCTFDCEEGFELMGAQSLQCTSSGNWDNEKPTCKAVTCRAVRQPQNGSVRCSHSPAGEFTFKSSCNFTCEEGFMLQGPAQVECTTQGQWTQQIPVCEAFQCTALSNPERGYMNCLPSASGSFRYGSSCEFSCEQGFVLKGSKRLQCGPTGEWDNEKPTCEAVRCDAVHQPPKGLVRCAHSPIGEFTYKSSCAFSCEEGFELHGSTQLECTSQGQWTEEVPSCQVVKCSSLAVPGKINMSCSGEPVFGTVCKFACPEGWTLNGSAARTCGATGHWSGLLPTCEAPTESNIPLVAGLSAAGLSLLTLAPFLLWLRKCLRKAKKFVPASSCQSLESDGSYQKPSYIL

Turning to `COc1ccc(CO)cc1`, the outcome in assay [1], in assay [2], in assay [3], in [4], in assay [5] and in assay [6] was inactive. Further, the result in assay [7], in [8], in assay [9], in assay [10], in [11] and in [12] was inactive. For the same compound, the outcome in assay [13], in [14], in [15], in assay [16], in assay [17] and in [18] was inactive. For the same compound, the result in assay [19] and in assay [20] was inactive.

As for `CC(C)COP(=O)(OCC(C)C)OCC(C)C`, the result in assay [1], in assay [2], in [3], in assay [4], in [5] and in assay [6] was inactive. Also, the outcome in assay [7], in [8], in assay [9], in [10], in [11] and in assay [12] was inactive. Besides, the result in assay [13], in [14], in assay [15], in assay [16], in assay [17] and in [18] was inactive. The outcome in assay [19] and in assay [20] was inactive.

For `O=c1[nH]c(Cl)c(Cl)cc1Cl`, the outcome in assay [1], in [2], in assay [3], in assay [4], in [5] and in [6] was inactive. Also, the result in [7], in assay [8], in assay [9], in [10], in assay [11] and in [12] was inactive. The outcome in [13], in assay [14], in [15], in [16], in assay [17] and in assay [18] was inactive. The result in assay [19] and in assay [20] was inactive.

Take `CC(=O)/C=C/c1ccccc1`: the concentration at half-maximal activity (AC50) in assay [1] was 20 µM (active); in assay [4], 23.2 µM (active); in [6], 26.9 µM (active); in assay [17], 20 µM (active). In addition, the outcome in assay [2], in assay [3], in assay [5], in assay [7], in assay [8] and in assay [9] was inactive. Moreover, the result in assay [10], in assay [11], in [12], in assay [13], in assay [14] and in assay [15] was inactive. The outcome in [16], in assay [18], in assay [19] and in assay [20] was inactive.

In the case of `O=C1C=CC(=O)C=C1`, the AC50 in [1] was 13.8 µM (active) and 20 µM (active); in assay [2], 20 µM (active); in assay [3], 20 µM (active) and 28.6 µM (active); in [4] it was 26.2 µM (active) and 6.35 µM (active); in assay [5] it was 13.4 µM (active) and 8.64 µM (active); in assay [6], 28.8 µM (active) and 13.8 µM (active). Besides, the concentration at half-maximal activity (AC50) in assay [7] is 5.14 µM (active) and 4.77 µM (active); in assay [10] it was 16.3 µM (active) and 30.9 µM (active); in [15], 10.9 µM (active) and 20 µM (active); in assay [16], 4.88 µM (active); in assay [17], 23.6 µM (active); in [18], 32.6 µM (active). In addition, the AC50 is 31.4 µM (active) in assay [19] and 35.6 µM (active) in assay [20]. In addition, the result in [8], in [9], in [11], in assay [12], in [13] and in [14] was inactive. The outcome in assay [16], in assay [17], in assay [18], in assay [19] and in assay [20] was inactive.

The values are drawn from PubChem BioAssay (EPA / NIEHS).
